# According to PubChem BioAssay:
# Assay: JC-1 mitochondrial signal, unstimulated HepG2 cells – cell-based, JC-1 fluorescence, 24 h, 100 nL compound, profiling panel (AID 1167); also: test concentration not given here
# Details: HepG2 mitochondrial potential, higher = more signal
row,Structure (SMILES),z-score
1,COC(=O)Cn1c(C(=O)N2CCCC2)cc2c1C[C@H]1CN(C(=O)c3ccccc3)[C@@](Cc3ccccc3)(C(=O)OC)[C@@H]21,0.876
2,O=C1C[C@@](C(=O)NCCN2CCOCC2)(c2ccc([N+](=O)[O-])cc2)[C@@H](c2ccc(CO)cc2)N1C1CCCCC1,0.899
3,CC(=O)NCCCC[C@@H]1NC(=O)[C@H]2C[C@@H](C(=O)NCCCCCCN(C)C)[C@@H](c3cccc(OCCO)c3)N2C1=O,-0.0861
4,CC(C)(C)OC(=O)CC[C@]1(C(=O)N2CCCCC2)N=C(c2ccc(OCCCO)cc2)O[C@H]1c1ccccc1,2.2
5,CC(=O)NCCCC[C@@H]1NC(=O)[C@H]2C[C@@H](C(=O)NCCCCCCN(C)C)[C@@H](c3ccc(O)cc3)N2C1=O,-0.755
6,O=C1C2C=CC(C(O)Cc3ccccc3)N(Nc3ccc([N+](=O)[O-])cc3)C2C(=O)N1c1ccccc1 (configuration not stated),-1.36
7,C=C(COC)C(=O)CC[C@H](OC(=O)c1ccccc1-c1ccccc1C(=O)O)c1cccc(OCCO)c1,-2.01
8,C=CC[C@@]1(C(=O)NCC(O)CO)N=C(c2ccc(OCCCO)cc2)O[C@@H]1c1ccccc1CN=[N+]=[N-] (some centres not stated),1.41
9,O=C(CS)NCCCCCCNC(=O)[C@@H]1C[C@@H]2C(=O)N[C@@H](Cc3ccccc3)C(=O)N2[C@@H]1c1ccc(O)cc1,-1.67
10,C=CC[C@]1(C(=O)N2CCCCC2)N=C(c2ccc(OCCCO)cc2)O[C@H]1c1ccccc1N=[N+]=[N-],0.654
11,COC(=O)[C@@]1(Cc2ccc(OC)cc2)[C@H]2c3cc(C(=O)N(C)C)n(Cc4ccc(C)c(F)c4F)c3C[C@H]2CN1C(=O)c1ccccc1,0.00937
12,[N-]=[N+]=NCc1ccccc1C[C@]1(C(=O)N2CCCCC2)N=C(c2ccc(OCCCO)cc2)O[C@H]1c1ccccc1CN=[N+]=[N-],0.675
13,CC(C)[Si](OCC[C@H]1O[C@]2(C(=O)N(Cc3ccccc3)c3ccccc32)[C@@H](C)[C@@H]1[Si](C)(C)O)(C(C)C)C(C)C,0.444
14,C=CCC(OC(C)=O)[C@@H]1[C@@H](N(Cc2ccc(-c3cccc(C(F)(F)F)c3)o2)C(=O)Cc2ccc(F)cc2)c2cc(OCCCO)ccc2N1C(=O)c1ccc(-c2ccccc2)cc1 (some centres not stated),1.88
15,C=C[C@H](OC)[C@@H](OC(=O)Nc1ccc(SC)cc1)c1ccc(O)c(F)c1,-2.33
16,O=C1O[C@H](c2ccccc2)[C@H](c2ccccc2)N2[C@H]1[C@@H](C(=O)NC[C@H](O)c1ccccc1)[C@]1(C(=O)Nc3ccc(C#CC4(O)CCCCCC4)cc31)[C@H]2c1ccc(OCCO)cc1,-1.32
17,CC(C)C[C@@H]1NC(=O)[C@H](CC(C)C)NC(=O)[C@@]23C(=O)N[C@@H](Cc4ccccc4)C2[C@H](C)[C@@]2(C)O[C@H]2C3/C=C/CC/C=C/CNC1=O (some centres not stated),2.33
18,O=C1NC(=O)C2C1C=CC(C(O)C=Cc1ccc([N+](=O)[O-])cc1)N2Nc1ccccn1 (configuration not stated),-0.249
19,NC(=O)NCC#Cc1ccc2c(c1)[C@]1(C(=O)N2)[C@H](C(N)=O)[C@H]2C(=O)O[C@H](c3ccccc3)[C@H](c3ccccc3)N2[C@@H]1c1ccccc1OCCO,-1.01
20,CCOC(=O)C[C@H]1[C@H](OC(=O)c2cc3ccccc3oc2=O)[C@@H](NC(=O)C2CCCCC2)c2cc(OCCCO)ccc2N1C(=O)c1ccc2ccccc2n1,0.0115
21,COc1cc2c(cc1OC)CN(C(=O)[C@H]1[C@@H]3C(=O)O[C@@H](c4ccccc4)[C@@H](c4ccccc4)N3[C@@H](c3ccc(O)cc3)[C@]13C(=O)Nc1ccc(C#CC4(O)CCCCCC4)cc13)CC2,-1.37
22,O=C1OCCC/C=C\[C@H]2OC34C=CCN(CCN5CCOCC5)C(=O)[C@H]3N(CCCCCO)C(=O)[C@@H]4C12 (some centres not stated),-1.04
23,C[N+](C)(C)CCCCNC(=O)[C@H]1C[C@H]2C(=O)NCC(=O)N2[C@H]1c1cccc(OCCO)c1,-1.13
24,O=C1C[C@@](C(=O)NC2CC2)(c2ccc([N+](=O)[O-])cc2)[C@@H](c2ccc(CO)cc2I)N1CC12CC3CC(CC(C3)C1)C2,-2.32
25,C=C(CCCC)/C(=C/C[C@@H](OC(=O)c1ccncc1)c1cccc(OCCO)c1)c1cc(C(=O)OC)ccc1OC,2.91
26,Cc1ccc(S[C@]2(C(=O)NCCCN(C)C)CC(=O)N(Cc3ccccc3)[C@@H]2c2ccc(CO)cc2I)cc1,1.65
27,O=C1O[C@H](c2ccccc2)[C@H](c2ccccc2)N2[C@H]1[C@@H](C(=O)Nc1nc3ccccc3s1)[C@]1(C(=O)Nc3ccc(C#CC4(O)CCCCCC4)cc31)[C@H]2c1ccc(O)cc1,-3.62
